Reference: ChEMBL document CHEMBL3988442, “University of Dundee, Small-Polar-MMV Screening Library” (2021)
Among all 48,000 compounds or so, about 13,000 (27%) showed an effect of 50% or more. The list shows a part of the results.

system: Wolbachia pipientis; assay: Anti-Wolbachia Cell-Based Screen; assay type: functional; set-up: scale not given: in the data most compounds retested in dose-response had high values; conditions: 5 µM

Structure (SMILES) | Percent Effect [%]
Cc1cccc(C(=O)N2CCCC(c3nccn3Cc3cscn3)C2)n1 (stereo unspecified) | 13.18
COc1cccc(CNC(=O)N2CCN(Cc3cc(C)on3)CC2)c1 | -11.4
c1cncc(-c2ccc3c(c2)C2(CCNCC2)CC3)c1 | 1.24
CC1(C)OCC2(CO1)CN(C(=O)c1cccc3ccccc13)C2 | -8.289
CC1CN(c2cc(CNCc3cccc4c3OCCO4)ccn2)CCO1 (stereo unspecified) | -31.92
Cc1cccc(NC(=O)CNC(=O)Cn2ncc(Cl)c(Cl)c2=O)c1C | -3.817
CN(Cc1ccco1)[C@@H]1CN(CC2CCOCC2)C[C@@H]2CCCO[C@@H]21.O=C(O)C(F)(F)F.O=C(O)C(F)(F)F | 2.943
CNC(=O)c1sc(C2CCCC2)nc1C | 1.771
Cc1[nH]c2ccccc2c1-c1ccnc(NCCN2CCCCC2)n1 | 107.1
Cc1ccc(CN(C)C(=O)NCC(C)(C)S(C)(=O)=O)s1 | -13.6
Cc1ccc(CN(C)C)cc1NC(=O)C1CC1 | -4.043
CCCc1ccc(CN2CCN(C(=O)N(C)C)[C@@H]3CS(=O)(=O)C[C@@H]32)o1 | 6.47
Cn1cccc1C(=O)N[C@H]1CN(Cc2ccoc2)[C@@H]2CCCO[C@H]12.O=C(O)C(F)(F)F | 107.4
CCCS(=O)(=O)N1CCC2(CC1)COCCN(C(C)=O)C2 | -12.8
CC(CNC(=O)Nc1ccc(C#N)cc1)N1CCc2ccccc21 (stereo unspecified) | 15.75
Cc1ccc(C(=O)N2CC(C(N)=O)O[C@H](C)C2)c(C)c1 (stereo partly specified) | -8.345
CC(C)CN1CC[C@H](c2nnc(COc3ccc(F)cc3)o2)C1 | 3.256
CC(O)CN(CC(=O)NC1CCCCC1)c1ccccc1 (stereo unspecified) | -11.54
C[C@@H](CO)Nc1nccc(-c2cnc3sc(Cl)cn3c2=O)n1 | 101.5
CN1CCC(Oc2ccc(NC(=O)c3cccc(Cl)c3)cc2)CC1 | -9.86
Cc1nc(C)n(CC2CN(CCc3cccs3)CCO2)n1 (stereo unspecified) | -47.87
CC(NC(=O)CCC1CCCCC1)c1nnc2n1CCC2 (stereo unspecified) | 97.89

Structure (SMILES) | Percent Effect [%]
Cc1cnn(CCCn2c(C)cc(C(F)(F)F)cc2=O)c1 | -18.2
Cc1cc(CN2CCc3c(CNc4ncccn4)cncc3C2)oc1C.Cl.Cl | 20.89
Cc1ccccc1CN1CCC(CNc2ncnc3c2CCNCC3)C1 (stereo unspecified) | 119.4
O=S(=O)(NCc1ccccc1Cn1cncn1)C1CCCC1 | 4.456
CC(C)C1CN(c2ncccn2)CCC(=O)N1CC1CC1 (stereo unspecified) | -33.18
Cc1nnc(C2Cc3ccccc3CN2Cc2nc(C(C)C)no2)o1 (stereo unspecified) | 134.6
O=C(C1CCCC1)N1CCC(c2ccnc(Nc3cnccn3)n2)C1 (stereo unspecified) | 92.23
COc1cc(OC)cc(C(=O)NCc2nn(C)c3c2COCC3)c1 | 121.8
CCc1ccc(C(=O)Nc2ccc(CC3CC(=O)NC3=O)cc2)s1 (stereo unspecified) | -2.558
Cc1nnc2ccc(C(=O)N3CCSC(C)(C)C3)cn12 | -5.569
CC(C)N1CCCC(N2CCOC3(CCCC3)C2)C1=O (stereo unspecified) | -1.206
CN(Cc1cccnc1)[C@@H]1CN(Cc2cnn(C)c2)[C@@H]2CCCO[C@H]12.O=C(O)C(F)(F)F.O=C(O)C(F)(F)F.O=C(O)C(F)(F)F.O=C(O)C(F)(F)F | 88.39
O=C(CCN1C(=O)CCC1=O)Nc1cnn(-c2ccccc2Cl)c1 | -6.016
Cc1nc2ccnn2c(C)c1CCC(=O)N1CCN(C2CC2)CC1 | 0.559
Cc1nc(CN(C)C2CCN(CCCc3ccccc3)C2)no1 (stereo unspecified) | 119.3
Cn1cc(CN2C[C@@H](N3CCCC3=O)[C@H]3OCCC[C@H]32)cn1 | 16.86
COC(=O)c1ccc(N2CCN(C(=O)C3CC3)C(C)C2)cc1 (stereo unspecified) | -9.327
Cc1cc(N2CCC(n3cc(CN4CCSCC4)nn3)CC2)ccn1 | -12.68
CC(C)N1CCC(NC(=O)NCCC(=O)NCc2ccccc2)C1 (stereo unspecified) | -0.958
Cc1cc(O)cc2c(=O)oc(CC(C)O)cc12 (stereo unspecified) | -7.016
CCc1cc(C(=O)N2CCC(Nc3ccc(C)nn3)CC2)sc1C | -9.138
CC/C=C(/C)C(=O)N1CCN(C2=NCC(C)S2)CC1 (stereo unspecified) | -1.897

Structure (SMILES) | Percent Effect [%]
O=C(CN1CCCC(c2noc(C3CC3)n2)C1)N1CCCC1 (stereo unspecified) | -17.34
COCCC(=O)N1CCc2nc(N3CCOCC3)nc(NC(C)C)c2C1 | -19.12
CCOC(=O)[C@]12CCCN(Cc3ccsc3)C[C@H]1CN(CCOC)C2.O=C(O)C(F)(F)F.O=C(O)C(F)(F)F | -11.63
Cn1cc(C2CCCN2C(=O)Cc2n[nH]c3ccccc23)cn1 (stereo unspecified) | -7.231
COCCN1CCC(NCc2cc(F)ccc2F)C1 (stereo unspecified) | 105
O=C(Cc1ccccc1Cl)NCC1CCN(Cc2ccsc2)CC1 | 104.9
Cc1cc(CN(C)C(=O)C(c2cccnc2)N2CCOCC2)n[nH]1 (stereo unspecified) | -3.091
CS(=O)(=O)CCCNC(=O)NC1CC(c2cccc(Cl)c2)C1 (stereo unspecified) | -3.705
COc1ccc(CN2CCN(Cc3nccn3C)C(C)C2)cc1F (stereo unspecified) | 3.11
Cc1cnn(CC2CCCN2C(=O)c2sccc2-n2cnnn2)c1 (stereo unspecified) | 107.4
O=C(COC(=O)Cc1cccs1)NCc1cccc(NC(=O)C2CC2)c1 | 2.841
CCN(CC)C(C(=O)NCc1ccc(N2CCCC2)nc1)C(C)C (stereo unspecified) | 0.1706
CN(C)Cc1ccc(C(=O)N2CCCC(n3cccn3)C2)cc1 (stereo unspecified) | 13.31
CC(=O)N1CCCn2nc(CNS(=O)(=O)N3CCCCCC3)cc2C1 | -0.4584
CC(C)c1cn(CC(=O)NC2CC(=O)N(CCc3ccccc3)C2)nn1 (stereo unspecified) | 94.88
CN(CC(=O)Nc1cccnc1)C1CCCN(c2cccnn2)C1 (stereo unspecified) | 85.32
CC(=O)N(C)Cc1ccc(OCc2cccs2)cc1 | 14.59
Cc1ccccc1N1CCN(C(=O)c2ncc(F)cc2F)C(C)C1 (stereo unspecified) | 9.425
CC(NC(=O)Nc1ccc(S(C)(=O)=O)cc1)c1ccc2c(c1)CC(=O)N2 (stereo unspecified) | 11.72
CN1CCC(Oc2ccc(NC(=O)c3ccccc3Br)cc2)CC1 | -1.249
c1ccc(-c2cnc(CNCC3CCCN3c3cccnn3)o2)cc1 (stereo unspecified) | -6.959
Cn1ncc2c(=O)[nH]c(CN(Cc3ccco3)C3CC3)nc21 | 87.32

Structure (SMILES) | Percent Effect [%]
Cc1nn(C)c(C)c1CN(CCO)C(=O)C1COc2ccccc2C1 (stereo unspecified) | -4.476
Cn1c(C2CCCN2C(=O)CN2CCCC2=O)nc2ccccc21 (stereo unspecified) | 0.4362
O=C(c1cccn1Cc1cccs1)N1CCCC1Cn1cccn1 (stereo unspecified) | 4.58
Cc1noc(C)c1CN1CCCC1C(=O)OCc1ccccc1 (stereo unspecified) | 4.096
O=C(c1ccccc1F)N1CCN(c2ccc(-n3cccc3)nn2)CC1 | -6.21
CCOc1ccc2[nH]c(=O)c(CN3CCC(O)CC3)cc2c1 | -5.024
CC(C)OCc1ccccc1CNC(=O)C(C)(C)C | 99.75
CCn1cc(CN(C)S(=O)(=O)c2ccc(Cl)cc2)cn1 | -0.8604
CCCOc1ccc(C(=O)N2CCN3CCNC(=O)C3C2)cc1Cl (stereo unspecified) | -5.744
Cc1noc(C)c1CN(C)C(=O)NC(C)c1cccs1 (stereo unspecified) | -8.281
CCC[C@@H]1CN(C(=O)Cc2sc(C)nc2C)C[C@H]1C(=O)O | 9.333
CC(NC(=O)CCn1c(=O)oc2ccccc21)c1ccccn1 (stereo unspecified) | 132.8
Cc1cc(NC(=O)CN(CC(C)O)c2ccccc2)on1 (stereo unspecified) | -1.303
CC(C)COC(C)C(=O)NCc1ccccc1Cn1ccnc1 (stereo unspecified) | -1.115
CCN(CC1CN(CCc2ccccn2)CCO1)c1cccnn1 (stereo unspecified) | -0.8374
N#Cc1cnc2ccccc2c1N1CCN(C(=O)C2CCC2)CC1 | 4.022
Cn1ccc(C(=O)NC2CCC23CCN(C(=O)C2CCOCC2)CC3)c1 (stereo unspecified) | -10.05
COCCCN1C(=O)CC[C@H]2CN(c3nc4ccccc4s3)CC[C@H]21 | -8.201
O=C(c1ccnnc1)N1CC[C@H]2[C@H]1CCN2S(=O)(=O)C1CC1 | -8.086
CCCN(Cc1cnn(C)c1)S(=O)(=O)c1cc(C)cc(F)c1 | 91.35
CC(C)C1CN(Cc2nccn2C(C)C)CCC(=O)N1CC1CC1 (stereo unspecified) | -13.37
COc1ccc(OCCN(C)C(=O)NC(C)c2nncn2C)cc1 (stereo unspecified) | 5.358

Structure (SMILES) | Percent Effect [%]
Cn1cc(C(=O)N2CCCN(C3Cc4ccccc4C3)CC2)cn1 | -3.221
O=C(O)c1csc(S(=O)(=O)N2CCCc3cccc(OC(F)F)c32)c1 | -29.54
CCc1cc(NCc2cccnc2N2CCCCC2)n2ncnc2n1 | -26.62
Cc1nccc(NCc2cncc3c2CCN(CCN(C)C)C3)n1 | 100
CN1CCN(C(=O)CCc2cccnc2)c2ccc(F)cc21 | -6.701
Fc1ccccc1CC1CCN(Cc2ccccn2)CC1 | -1.082
NC(=O)c1cnn2c(C3CCCN(C4CCOCC4)C3)ccnc12 (stereo unspecified) | 143.8
COCCN1CC(C(=O)NCc2cccnc2-n2cccn2)CC1=O (stereo unspecified) | 120.6
CC(C(=O)NCc1ccc(N2CCCCCC2)nc1)n1cncn1 (stereo unspecified) | 118.8
Cn1nc(CNC(=O)C2CCN(S(C)(=O)=O)CC2)cc1C1CC1 | 134.6
Cc1cc(N2CCCC(O)CC2)n2nc(C)c(C)c2n1 (stereo unspecified) | -2.095
CC1CCCN(C(=O)c2nnn(-c3ccc(C(F)(F)F)cc3)n2)C1 (stereo unspecified) | -23.6
O=C(CN1C[C@H]2CC[C@@H]1CN(Cc1ccccn1)C2)NCc1cccs1 | 1.062
CCCn1nnc(NCc2cc(Br)cc(Br)c2OC)n1 | 116
CCN(Cc1cccs1)C(=O)c1ccc(=O)n(C)c1 | 17.88
Fc1ccc(F)c(CN2CCC(c3cnccn3)CC2)c1 | 76.33
Cc1ccc(S(=O)(=O)N2CCCC3(CCCN3S(C)(=O)=O)C2)cc1F (stereo unspecified) | 98
CC(C)N(C)Cc1cnc2n1CCN(Cc1ccsc1)C2.O=C(O)C(F)(F)F.O=C(O)C(F)(F)F | 107.2
